# Results reported in PubChem BioAssay (NCI).
# The panel holds about 83,000 compounds, 20% with a hit somewhere; the sample as a whole holds those more often.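 How to read the values: 0–100, growth inhibition (40 = 60% inhibited); 0, no net growth; -100 to 0, cell death (-40 = 40% of starting cells died; -100 = all dead).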 A number with no mark means an inactive call. Active and inactive are the calls of the source. Rule for the calls: active = growth percent below 10; inactive = the rest.
# System: PC-3 prostate
# Test: NCI-60 one-dose screen, 48 h (100 = growth as untreated, 0 = no growth, -100 = all killed)
# Conditions: 10 µM unless noted
row,SMILES,growth
1,Cc1nc(Nc2ccc(N)cc2)c2ccccc2n1,91%
2,COc1cccc(/C=C2\COc3ccc(O)cc3C2=O)c1OC,56.2%
3,CC(C)c1ccc(NC(=O)Cc2ccc(Nc3ncnc4cc(-c5cnn(CCN(C)C)c5)ccc34)cc2)cc1,-78.1% [30 µM] (active)
4,O=C1c2cccc3c(-c4ccc(-c5nc6c7ccccc7c7ccccc7c6[nH]5)cc4)ccc(c23)C(=O)N1CCN1CCNCC1,66.6%
5,O=C1/C(=C/c2ccc([N+](=O)[O-])cc2)COc2ccc(O)c(O)c21,-6.72% (active)
6,Cn1ccnc1C(=O)/C=C/c1ccc(C(=O)Nc2ccc(S(F)(F)(F)(F)F)cc2)cc1,17.4%
7,COc1ccc(OC)c(C(=O)Nc2cccc(-c3cc(=O)c4ccccc4o3)c2)c1,92.8%
8,C=C1C(=O)O[C@H]2[C@H]1CC/C(COC(=O)/C=C\C(=O)NCc1ccc(Cn3c(=O)sn(CCCI)c3=O)cc1)=C\CC[C@@]1(C)O[C@@H]21,-70.6% (active)

# System: SK-MEL-5 melanoma
# Test: as above
# Conditions: 10 µM unless noted
row,SMILES,growth
1,COc1ccc(-c2c(N)n[nH]c2-c2ccccc2O)cc1OC,87.8%
2,Cc1nc(Nc2ccc(NC(=S)Nc3ccccc3)cc2)nc2nc(Nc3ccc(S(=O)(=O)O)cc3)[nH]c(=O)c12,117%
3,COc1ccc(/C(C)=C(\c2ccc(Cl)cc2)c2ccc(OCCCN(C)C)cc2)cc1F,84.1%
4,COc1cc(/C=C/c2nc(Nc3ccc(S(=O)(=O)Nc4cc(C)on4)cc3)c3ccccc3n2)ccc1O,52.6%
5,Cc1nc(Nc2ccc(S(=O)(=O)Nc3cc(C)on3)cc2)c2ccccc2n1,99.7%
6,C/C(Cc1ccc(Cl)cc1)=C(/c1ccc(Cl)cc1)c1ccc(OCCN(C)C)cc1,67.5%
7,Cc1nc(Nc2cccc(NC(=O)Nc3ccc(Cl)cc3)c2)c2ccccc2n1,91.5%
8,CN(C)CCN1C(=O)c2cccc3c(-c4ccc(-c5nc6c7ccccc7c7ccccc7c6[nH]5)cc4)ccc(c23)C1=O,101%
9,O[C@H]1CO[C@H]2[C@@H]1OC[C@@H]2Oc1ccc(Nc2nc(Nc3ccc(F)c(Cl)c3)ncc2F)cc1Cl,-90.5% (active)
10,Cc1nc(Nc2ccc(N)cc2)c2ccccc2n1,91.9%
